Test results as given in PubChem BioAssay (Tox21).
Activity calls are given as the source filed them. Where a call stands in place of a potency, no number is given. Calls follow the shape of the full dose curve.

molecular target: Gonadotropin-releasing hormone receptor (Homo sapiens) (UniProt P30968); assay: Human gonadotropin-releasing hormone receptor (GnRHR) small molecule agonists, calcium flux assay in GnRHR-HEK293 cells (AID 1920063); conditions: calcium flux fluorescence, agonist mode; series mostly up to 57.6 µM; also: nearly all actives have a fitted effect of over 35% in size
Source text: National Center for Advancing Translational Sciences [NCATS]
Division of Preclinical Innovation [DPI]
U.S. Environmental Protection Agency [EPA]
National Institutes of Environmental Health Sciences [NIEHS]
National Toxicology Program [NTP]
U.S. Food and Drug Administration [FDA]
Gonadotropin-releasing hormone receptor (GnRHR) is a G-protein-coupled receptor (GPCR) and acts (through phospholipase C) to increase intracellular inositol trisphosphate and then release intracellular calcium stores. Cell-based GnRHR-Hek293 calcium influx assay is using HEK293 cells that have been genetically engineered to express the human GnRHR, which activity can be measured by calcium signaling. A compound/drug can activate (agonist) GnRHR that can be monitored by levels of intracellular calcium.
GnRHR-HEK293 cells developed by Codex Corp contain human GnRHR reporter gene, which was stably integrated into HEK 293 cells. The compound activation can be detected by fluorescence intensity via calcium flux assay. This cell line has been used to screen the Tox21 10K compound library to identify GnRHR agonists.
GnRHR-Hek293 cells were dispensed at 1500cells/4uL/well in 1536-well black wall/clear bottom plates using a multidrop dispenser. After the assay plates were incubated at a 37 C/5% CO2 incubator for 18 hours, 4 uL of Calcium Dye Solution was added to each well. The plates were incubated at 37 C for 1 hour. For agonist mode, 23 nL of compounds dissolved in DMSO, positive controls or DMSO only was transferred to the assay plate by a pin tool station. The fluorescence intensity in the plates was measured using FDSS 7000EX kinetic plate reader with a filter set of Ex/Em=480/540 for 3 min at 1 sec intervals. Each test compound was measured at 15 concentrations and in triplicates.

Gonadotropin-releasing hormone receptor (Homo sapiens), sequence (P30968 whole entry, looked up): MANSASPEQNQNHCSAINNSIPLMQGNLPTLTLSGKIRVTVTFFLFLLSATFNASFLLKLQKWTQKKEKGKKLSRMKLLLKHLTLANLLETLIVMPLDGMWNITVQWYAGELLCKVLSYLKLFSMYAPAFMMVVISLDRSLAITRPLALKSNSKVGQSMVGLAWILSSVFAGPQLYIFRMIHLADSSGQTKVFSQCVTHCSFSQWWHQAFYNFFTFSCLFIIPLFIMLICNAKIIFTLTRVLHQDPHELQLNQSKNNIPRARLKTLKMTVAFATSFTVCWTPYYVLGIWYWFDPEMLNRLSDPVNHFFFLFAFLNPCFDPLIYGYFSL

SMILES	Potency	activity change
CN1C(C)(C)CCCC1(C)C	inactive	–
CCCNC(C)C(=O)Nc1ccccc1C (stereo not given)	inactive	–
CN(C)C(=O)CNC(=O)Cc1ccccc1	inactive	–
Cc1scc2c1N(C(=O)CN1CCN(C)CC1)c1ccccc1NC2=O	inactive	–
CC(C)Nc1nc(N)nc(Cl)n1	inactive	–
NS(=O)(=O)c1cc(-c2nn[nH]n2)c(NCc2cccs2)cc1Cl	inactive	–
CC(=O)OCC(=O)[C@@]1(O)CC[C@H]2[C@@H]3CCC4=CC(=O)C=C[C@]4(C)[C@@]3(F)[C@@H](O)C[C@@]21C	inactive	–
CC(C(=O)O)c1ccc(-c2ccccc2)c(F)c1 (stereo not given)	inactive	–
CO[C@H]1O[C@H](CO)[C@@H](O)[C@H](O)[C@H]1O	inactive	–
CCCS(=O)c1ccc2nc(NC(=O)OC)[nH]c2c1 (stereo not given)	inactive	–
CCn1cc(C(=O)O)c(=O)c2cnc(N3CCCC3)nc21	–	-1.43% [at 5.22 µM, active compounds read high] (inactive)
Nc1ccc(S(=O)(=O)O)c(N)c1	inactive	–
C/C=C/C=C/CCCCCCCO	inactive	–
CCNc1nc(NC(C)(C)C)nc(OC)n1	inactive	–
CC1(C)S[C@@H]2[C@H](NC(=O)Cc3ccccc3)C(=O)N2[C@H]1C(=O)O (tested in a mixture with another compound)	inactive	–
O[C@@H]1CO[C@H]2[C@@H]1OC[C@@H]2O	inactive	–
Cc1cc(C)c(C=O)c(C)c1	inactive	–
C[C@H]1NCc2cc(-c3ccc4c(=O)c(C(=O)O)cn(C5CC5)c4c3OC(F)F)ccc21	–	-2.08% [at 11.8 µM, active compounds read high] (inactive)
O=CCCc1ccccc1	inactive	–
Nc1ccccc1O	inactive	–

SMILES	Potency	activity change
Cc1cccc(Nc2ccncc2S(=O)(=O)NC(=O)NC(C)C)c1	inactive	–
COc1ccc2sc(C(=O)Nc3nnn[nH]3)c(OC(C)C)c2c1	inactive	–
CCNS(=O)(=O)c1ccc(C)cc1	inactive	–
COc1c(Br)cc(Br)c(C)c1Br	inactive	–
CCC(C)COC(=O)CC(C)C (stereo not given)	inactive	–
COc1cccc(O)c1O	inactive	–
NS(=O)(=O)c1cc(C2(O)NC(=O)c3ccccc32)ccc1Cl (stereo not given)	inactive	–
CO/N=C(\C(=O)O)c1csc(NC(=O)CCl)n1	inactive	–
CC(C)(C)c1cc(CCC(=O)NN)cc(C(C)(C)C)c1O	inactive	–
OCc1ccccn1	inactive	–
COC(=O)c1ccc(I)cc1S(=O)(=O)NC(=O)Nc1nc(C)nc(OC)n1	inactive	–
CCCCCCCCCOC(C)=O	inactive	–
CCCCCc1ccc(Cl)cc1	inactive	–
OC[C@@H](O)C(O)[C@@H](O)CO (stereo not given in full)	inactive	–
O=C(CN1CCN(Cc2ccc3c(c2)OCO3)CC1)N1c2ccccc2Sc2ccccc21	inactive	–
O=C1CCCCO1	inactive	–
O=C(NCC1CN(c2ccc(N3CCOCC3=O)cc2)C(=O)O1)c1ccc(Cl)s1 (stereo not given)	inactive	–
O=C1CCC(C2CCCCC2)CC1	inactive	–
CCCCCCCC[N+](CCCCCCCC)(CCCCCCCC)CCCCCCCC	inactive	–
CCCCCCC/C=C/C=O	inactive	–
